Source: the supplement of paper PMC11732987, “Enantioselective OTUD7B fragment discovery through chemoproteomics screening and high-throughput optimisation” (Communications Chemistry, 2025)

Experiments:
Test in all cases: log2 ratio of Biotin-Ahx-Ub-VS probe labelling (fragment/DMSO); higher = less target engagement (more negative = stronger competition), active = hit call of the paper (q ≤ 0.05, log2 ratio ≤ -1)
Settings in all cases: compound concentration: 200 uM; treatment time: 3 h
USP19 = target: T1, USP19 (UniProt O94966)
T1 sequence (whole entry): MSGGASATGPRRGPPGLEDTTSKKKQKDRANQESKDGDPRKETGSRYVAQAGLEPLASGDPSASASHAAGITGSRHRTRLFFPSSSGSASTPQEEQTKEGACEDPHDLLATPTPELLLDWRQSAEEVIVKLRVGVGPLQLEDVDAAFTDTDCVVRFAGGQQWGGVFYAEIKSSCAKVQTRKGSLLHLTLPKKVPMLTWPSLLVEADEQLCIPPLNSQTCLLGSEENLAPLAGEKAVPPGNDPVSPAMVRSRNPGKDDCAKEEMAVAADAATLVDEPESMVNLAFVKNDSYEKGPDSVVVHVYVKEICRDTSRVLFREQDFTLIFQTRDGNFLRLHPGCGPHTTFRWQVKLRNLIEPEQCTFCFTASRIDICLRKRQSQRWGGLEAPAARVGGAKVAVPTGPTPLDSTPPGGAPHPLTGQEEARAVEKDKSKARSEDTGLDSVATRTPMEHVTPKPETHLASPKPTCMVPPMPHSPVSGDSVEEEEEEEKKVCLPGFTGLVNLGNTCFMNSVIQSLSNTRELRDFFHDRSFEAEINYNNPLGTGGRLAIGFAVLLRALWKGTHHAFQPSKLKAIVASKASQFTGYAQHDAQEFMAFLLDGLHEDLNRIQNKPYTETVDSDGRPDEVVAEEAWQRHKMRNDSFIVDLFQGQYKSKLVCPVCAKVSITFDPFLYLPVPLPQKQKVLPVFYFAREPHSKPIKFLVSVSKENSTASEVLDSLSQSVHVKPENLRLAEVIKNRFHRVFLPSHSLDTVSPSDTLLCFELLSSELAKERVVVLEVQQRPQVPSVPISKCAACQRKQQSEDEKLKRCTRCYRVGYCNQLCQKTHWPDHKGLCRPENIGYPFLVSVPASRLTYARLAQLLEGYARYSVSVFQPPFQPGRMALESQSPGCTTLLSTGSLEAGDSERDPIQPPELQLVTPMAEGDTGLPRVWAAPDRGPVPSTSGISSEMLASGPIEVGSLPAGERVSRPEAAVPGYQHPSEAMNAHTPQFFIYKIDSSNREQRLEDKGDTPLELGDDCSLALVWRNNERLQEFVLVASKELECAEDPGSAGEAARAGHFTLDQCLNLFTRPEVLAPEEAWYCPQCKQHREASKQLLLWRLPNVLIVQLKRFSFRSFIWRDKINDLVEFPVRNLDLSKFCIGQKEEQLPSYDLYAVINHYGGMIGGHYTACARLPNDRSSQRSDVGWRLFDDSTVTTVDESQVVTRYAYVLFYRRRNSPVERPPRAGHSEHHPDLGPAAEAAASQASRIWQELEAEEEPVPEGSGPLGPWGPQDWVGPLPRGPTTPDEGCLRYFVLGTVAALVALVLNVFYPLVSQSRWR
Procedure, shortened: (§1)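 Triplicate samples of HEK293T lysate, 495 µg each, received fragment at 200 µM or vehicle for 3 h, followed by Biotin-Ahx-Ub-VS (0.5 µM final) for 1 h. After NeutrAvidin enrichment of labelled DUBs and LysC/trypsin digestion, peptides were run by diaPASEF LC-MS/MS. The values are average log2 fragment/vehicle ratios from global-median-normalised Spectronaut label-free quantities, tested by unpaired t-test on proteins having ≥2 unique peptides.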

USP22 = target: T2, USP22 (UniProt Q9UPT9)
T2 sequence (whole entry): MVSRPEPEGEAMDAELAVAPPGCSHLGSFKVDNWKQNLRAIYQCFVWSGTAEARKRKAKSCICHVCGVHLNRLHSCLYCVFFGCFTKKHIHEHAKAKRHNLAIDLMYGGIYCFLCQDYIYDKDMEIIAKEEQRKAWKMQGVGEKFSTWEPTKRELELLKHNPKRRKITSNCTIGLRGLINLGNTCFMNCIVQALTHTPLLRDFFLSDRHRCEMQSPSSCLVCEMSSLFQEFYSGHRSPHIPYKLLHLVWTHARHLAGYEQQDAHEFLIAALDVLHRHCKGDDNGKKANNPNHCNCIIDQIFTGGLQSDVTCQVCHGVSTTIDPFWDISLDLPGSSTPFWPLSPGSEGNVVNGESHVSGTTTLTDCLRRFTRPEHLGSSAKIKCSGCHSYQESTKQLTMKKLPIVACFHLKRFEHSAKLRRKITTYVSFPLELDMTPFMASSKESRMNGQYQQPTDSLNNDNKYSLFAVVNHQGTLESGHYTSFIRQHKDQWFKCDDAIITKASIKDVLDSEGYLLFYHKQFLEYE
Procedure, shortened: as §1

USP24 = USP24 (UniProt Q9UPU5)
USP24, sequence (Q9UPU5 whole entry): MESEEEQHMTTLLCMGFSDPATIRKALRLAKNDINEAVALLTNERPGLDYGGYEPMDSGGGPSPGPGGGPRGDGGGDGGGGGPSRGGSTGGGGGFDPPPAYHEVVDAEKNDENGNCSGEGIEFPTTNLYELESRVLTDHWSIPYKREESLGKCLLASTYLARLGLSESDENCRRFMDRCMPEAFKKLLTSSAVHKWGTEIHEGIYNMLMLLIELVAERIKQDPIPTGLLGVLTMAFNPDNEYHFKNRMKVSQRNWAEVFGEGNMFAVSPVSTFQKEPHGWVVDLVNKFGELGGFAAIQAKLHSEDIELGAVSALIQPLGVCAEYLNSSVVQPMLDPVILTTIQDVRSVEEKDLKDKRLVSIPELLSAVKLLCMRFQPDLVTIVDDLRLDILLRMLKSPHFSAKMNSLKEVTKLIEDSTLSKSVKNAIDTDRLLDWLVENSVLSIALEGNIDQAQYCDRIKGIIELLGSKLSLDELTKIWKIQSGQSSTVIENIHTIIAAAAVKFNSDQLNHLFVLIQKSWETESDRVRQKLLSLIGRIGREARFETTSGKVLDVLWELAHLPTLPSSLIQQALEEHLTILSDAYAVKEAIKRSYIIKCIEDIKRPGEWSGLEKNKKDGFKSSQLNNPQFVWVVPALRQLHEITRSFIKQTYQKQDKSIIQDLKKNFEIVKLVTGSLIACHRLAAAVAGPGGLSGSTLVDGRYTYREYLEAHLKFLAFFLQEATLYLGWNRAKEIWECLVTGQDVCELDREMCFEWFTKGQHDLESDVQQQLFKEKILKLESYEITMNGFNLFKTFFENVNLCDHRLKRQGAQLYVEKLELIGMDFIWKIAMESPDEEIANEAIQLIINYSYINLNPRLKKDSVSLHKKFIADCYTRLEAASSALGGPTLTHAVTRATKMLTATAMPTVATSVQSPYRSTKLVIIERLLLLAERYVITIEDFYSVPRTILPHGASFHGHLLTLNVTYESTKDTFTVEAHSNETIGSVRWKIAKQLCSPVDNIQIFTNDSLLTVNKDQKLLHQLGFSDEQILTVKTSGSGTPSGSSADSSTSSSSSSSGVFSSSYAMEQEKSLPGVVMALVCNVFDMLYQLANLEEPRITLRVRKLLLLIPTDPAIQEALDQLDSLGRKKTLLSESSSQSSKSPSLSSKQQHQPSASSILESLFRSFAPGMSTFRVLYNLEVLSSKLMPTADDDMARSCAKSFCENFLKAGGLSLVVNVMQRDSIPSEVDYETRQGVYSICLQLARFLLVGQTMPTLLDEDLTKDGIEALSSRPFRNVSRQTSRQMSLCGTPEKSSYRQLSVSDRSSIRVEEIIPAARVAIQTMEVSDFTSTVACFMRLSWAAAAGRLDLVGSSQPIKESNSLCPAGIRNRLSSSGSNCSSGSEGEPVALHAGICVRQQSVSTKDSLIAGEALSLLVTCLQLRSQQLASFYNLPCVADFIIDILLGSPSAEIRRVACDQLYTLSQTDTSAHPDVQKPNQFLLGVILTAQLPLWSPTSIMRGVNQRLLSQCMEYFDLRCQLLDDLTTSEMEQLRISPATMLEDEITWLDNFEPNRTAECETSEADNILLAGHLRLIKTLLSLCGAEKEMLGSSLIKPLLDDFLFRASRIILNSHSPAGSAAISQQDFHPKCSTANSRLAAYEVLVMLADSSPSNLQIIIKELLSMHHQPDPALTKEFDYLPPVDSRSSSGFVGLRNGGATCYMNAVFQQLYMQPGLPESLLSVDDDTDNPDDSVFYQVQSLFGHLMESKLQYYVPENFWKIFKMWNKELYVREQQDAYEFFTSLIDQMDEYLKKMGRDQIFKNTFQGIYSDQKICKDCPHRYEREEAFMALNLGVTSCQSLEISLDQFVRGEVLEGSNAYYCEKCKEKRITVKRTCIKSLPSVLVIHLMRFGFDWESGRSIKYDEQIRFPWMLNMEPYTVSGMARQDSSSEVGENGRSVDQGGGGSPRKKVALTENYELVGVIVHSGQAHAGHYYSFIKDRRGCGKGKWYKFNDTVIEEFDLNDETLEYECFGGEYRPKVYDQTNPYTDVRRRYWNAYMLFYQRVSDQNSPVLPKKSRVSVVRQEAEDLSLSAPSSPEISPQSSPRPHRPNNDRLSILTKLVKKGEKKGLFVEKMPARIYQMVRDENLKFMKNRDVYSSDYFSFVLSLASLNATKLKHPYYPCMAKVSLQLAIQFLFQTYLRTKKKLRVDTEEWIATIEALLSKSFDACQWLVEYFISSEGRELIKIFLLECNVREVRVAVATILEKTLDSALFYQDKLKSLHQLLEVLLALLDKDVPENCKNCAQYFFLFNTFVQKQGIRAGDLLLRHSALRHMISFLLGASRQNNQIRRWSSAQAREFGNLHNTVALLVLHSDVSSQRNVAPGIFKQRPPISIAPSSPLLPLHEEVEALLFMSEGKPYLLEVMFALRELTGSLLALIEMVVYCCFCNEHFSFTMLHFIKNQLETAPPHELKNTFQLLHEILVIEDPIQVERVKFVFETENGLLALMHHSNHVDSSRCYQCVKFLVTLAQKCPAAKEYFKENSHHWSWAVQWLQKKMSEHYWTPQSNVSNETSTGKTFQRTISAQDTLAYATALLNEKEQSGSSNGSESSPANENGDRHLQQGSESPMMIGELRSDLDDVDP
Procedure, shortened: as §1

USP25 = target: T3, USP25 (UniProt Q9UHP3)
T3 sequence (whole entry): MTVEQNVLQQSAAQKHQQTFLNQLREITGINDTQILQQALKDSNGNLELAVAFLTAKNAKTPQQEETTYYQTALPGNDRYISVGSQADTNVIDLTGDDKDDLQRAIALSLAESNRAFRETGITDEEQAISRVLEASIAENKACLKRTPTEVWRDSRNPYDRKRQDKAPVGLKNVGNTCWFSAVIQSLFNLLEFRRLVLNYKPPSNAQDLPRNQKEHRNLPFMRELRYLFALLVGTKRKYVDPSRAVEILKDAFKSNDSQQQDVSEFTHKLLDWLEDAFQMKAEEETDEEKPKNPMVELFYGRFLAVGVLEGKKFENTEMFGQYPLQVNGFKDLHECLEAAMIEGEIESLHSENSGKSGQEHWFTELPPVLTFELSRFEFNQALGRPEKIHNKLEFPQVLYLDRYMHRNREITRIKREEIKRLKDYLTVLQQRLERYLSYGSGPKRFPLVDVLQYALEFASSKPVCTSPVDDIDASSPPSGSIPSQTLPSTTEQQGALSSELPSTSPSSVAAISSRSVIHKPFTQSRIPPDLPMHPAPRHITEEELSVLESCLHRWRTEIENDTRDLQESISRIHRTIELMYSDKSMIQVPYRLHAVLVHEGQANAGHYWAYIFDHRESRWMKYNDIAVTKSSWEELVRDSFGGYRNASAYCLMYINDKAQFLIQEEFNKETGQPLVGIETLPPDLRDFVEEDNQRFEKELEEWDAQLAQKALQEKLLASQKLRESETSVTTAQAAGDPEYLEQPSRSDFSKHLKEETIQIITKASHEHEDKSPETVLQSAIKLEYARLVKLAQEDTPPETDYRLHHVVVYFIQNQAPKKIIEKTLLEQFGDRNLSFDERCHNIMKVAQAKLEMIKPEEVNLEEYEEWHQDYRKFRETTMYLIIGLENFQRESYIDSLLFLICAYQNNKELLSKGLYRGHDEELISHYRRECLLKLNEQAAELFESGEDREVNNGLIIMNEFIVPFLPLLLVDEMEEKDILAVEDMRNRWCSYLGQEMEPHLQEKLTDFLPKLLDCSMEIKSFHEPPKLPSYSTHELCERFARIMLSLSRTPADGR
Procedure, shortened: as §1

USP28 = target: T4, USP28 (UniProt Q96RU2)
T4 sequence (whole entry): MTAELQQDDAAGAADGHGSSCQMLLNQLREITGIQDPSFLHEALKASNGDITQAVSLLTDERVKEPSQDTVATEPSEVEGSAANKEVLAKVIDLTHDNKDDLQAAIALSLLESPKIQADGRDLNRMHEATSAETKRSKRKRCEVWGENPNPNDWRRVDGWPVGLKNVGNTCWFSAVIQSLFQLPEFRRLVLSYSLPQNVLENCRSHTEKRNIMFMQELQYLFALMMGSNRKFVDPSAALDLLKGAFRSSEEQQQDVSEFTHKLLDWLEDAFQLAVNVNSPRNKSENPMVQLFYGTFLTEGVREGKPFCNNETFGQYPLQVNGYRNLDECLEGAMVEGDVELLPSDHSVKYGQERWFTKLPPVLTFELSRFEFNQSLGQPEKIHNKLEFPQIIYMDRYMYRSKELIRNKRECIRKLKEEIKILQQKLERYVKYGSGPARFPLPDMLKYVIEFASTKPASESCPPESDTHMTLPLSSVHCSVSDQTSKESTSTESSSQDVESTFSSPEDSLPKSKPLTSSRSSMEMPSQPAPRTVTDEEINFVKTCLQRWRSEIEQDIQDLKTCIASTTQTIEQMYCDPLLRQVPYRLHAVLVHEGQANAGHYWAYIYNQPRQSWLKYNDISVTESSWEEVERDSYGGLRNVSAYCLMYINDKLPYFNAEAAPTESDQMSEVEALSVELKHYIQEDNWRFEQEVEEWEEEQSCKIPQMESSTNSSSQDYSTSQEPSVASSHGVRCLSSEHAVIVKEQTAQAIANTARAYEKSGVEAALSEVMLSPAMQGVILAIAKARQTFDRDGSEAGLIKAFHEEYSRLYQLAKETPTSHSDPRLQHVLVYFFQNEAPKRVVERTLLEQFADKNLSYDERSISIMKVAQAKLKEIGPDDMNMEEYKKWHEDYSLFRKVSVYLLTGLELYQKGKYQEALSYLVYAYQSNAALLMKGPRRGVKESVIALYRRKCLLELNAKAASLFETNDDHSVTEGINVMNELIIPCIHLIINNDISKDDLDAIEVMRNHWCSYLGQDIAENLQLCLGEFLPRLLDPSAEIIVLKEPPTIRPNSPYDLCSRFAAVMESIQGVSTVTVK
Procedure, shortened: as §1

Measured: log2 ratio of Biotin-Ahx-Ub-VS probe labelling

CCC(NC(=O)CCl)c1ccc(Cl)cc1 (stereo not given)
inactive: USP19 -0.0763 | USP22 -0.735 | USP24 -0.327 | USP25 -0.24 | USP28 -0.504
